# PubChem BioAssay AID588453 (National Center for Advancing Translational Sciences (NCATS), 2011)
# The whole screen tested about 390,000 compounds, of which about 4,000 (1%) were called active. Not shown: some 4% with an inconclusive outcome. Calls follow the shape of the dose curve; as a rule, active = well fitted inhibition curve with a large enough effect; inconclusive = small, poorly fitted or top-dose-only effect; inactive = no such curve, though single readings can be large or run the other way. The entries come from a sample that favours actives as a whole. Where a call stands in place of a potency, no number is given.
# Target: Thioredoxin reductase 1, cytoplasmic (Rattus norvegicus) (UniProt O89049)
# Sequence (O89049 whole entry, looked up): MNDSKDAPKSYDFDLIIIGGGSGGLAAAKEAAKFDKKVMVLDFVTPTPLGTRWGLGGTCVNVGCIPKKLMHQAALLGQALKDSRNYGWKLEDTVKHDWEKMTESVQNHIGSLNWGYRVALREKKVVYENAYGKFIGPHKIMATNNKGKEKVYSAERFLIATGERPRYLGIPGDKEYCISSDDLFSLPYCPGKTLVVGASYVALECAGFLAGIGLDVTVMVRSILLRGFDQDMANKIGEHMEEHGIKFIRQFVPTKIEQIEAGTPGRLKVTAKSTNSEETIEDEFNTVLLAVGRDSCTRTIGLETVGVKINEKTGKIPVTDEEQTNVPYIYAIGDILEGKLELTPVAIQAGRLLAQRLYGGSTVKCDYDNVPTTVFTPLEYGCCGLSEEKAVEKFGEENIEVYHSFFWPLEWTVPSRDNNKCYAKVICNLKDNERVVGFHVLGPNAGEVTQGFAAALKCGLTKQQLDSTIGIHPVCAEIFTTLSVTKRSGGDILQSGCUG
# Test: qHTS Assay for Inhibitors of Mammalian Selenoprotein Thioredoxin Reductase 1 (TrxR1): qHTS; also: nearly all actives have a fitted effect of over 65% in size
# Settings: recombinant rTrxR1, NADPH fluorescence consumption, selenite substrate; series mostly up to 114 µM
# Outline: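 Rat TrxR1 (90 nM in the dispensed reagent) was pre-reduced with 400 uM NADPH for 5 min at room temperature, then incubated with compound for 15 min. After 400 uM selenite was added, NADPH fluorescence (Ex 340/Em 450 nm) was followed for 8 min.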
# Potency is read from the fitted curve at half-maximal effect.
Compound,Potency,"activity change, negative = inhibition"
CCN1CCN(C(c2cccnc2)c2cc(Cl)c3cccnc3c2O)CC1 (centres undefined),4.47 µM (active),–
COc1ccc(CCN2C(=O)CC(N3CCC(C(N)=O)CC3)C2=O)cc1OC (centres undefined),22.4 µM (active),–
Cc1ccc(C2C=C(c3ccc(Cl)cc3)Nc3nc(NC(=O)CCC(=O)O)nn32)cc1 (centres undefined),inactive,–
CCOc1ccc(-c2ccc(SCC(=O)N3CCOCC3)nn2)cc1,inactive,–
Cc1ccc(-c2nn(-c3ccccc3)cc2CN(Cc2ccccc2)C(=O)CCC(=O)O)o1,39.8 µM (active),–
COc1ccc(C(C[N+](=O)[O-])n2nc(C)cc2C)cc1 (centres undefined),8.91 µM (active),–
O=C(Nc1ccc2nc(SCCOc3ccccc3Cl)sc2c1)c1ccco1,inactive,–
N#CCCN1CCN(S(=O)(=O)c2ccc(S(=O)(=O)N3CCCC3)cc2)CC1,inactive,–
CCOC(=O)N1CCN(C(c2cccnc2)c2ccc3cccnc3c2O)CC1 (centres undefined),0.398 µM (active),–
CC1(C)C=Cc2c(ccc(C(=O)/C=C/c3ccccc3)c2O)O1,inactive,–
CCOc1ccccc1NC(=O)C1CCCN(S(=O)(=O)c2cn(C)cn2)C1 (centres undefined),inactive,–
Cc1ccccc1CNC(=O)Cn1c(C)c2cnn(-c3ccccc3)c(=O)c2c1C,inactive,–
COCCCn1c(-c2cccs2)nc2nc3ccccc3nc21,inactive,–
COc1ccccc1/C=C/C(=O)NC(=S)N1CCOCC1,inactive,–
CN(CC(=O)Nc1ccccc1C(F)(F)F)C(=O)Cc1ccccc1F,inactive,–
COc1ccccc1C(=O)OCC(=O)NCCNC(=O)COC(=O)c1ccccc1OC,inactive,–
CCc1ccccc1N1C(=O)C2C3CC(=O)C(c4ccccc43)C2C1=O (centres undefined),inactive,–
COc1ccc(C)cc1-n1c(-c2ccc(C)cc2)cc2c1CC(C)(C)CC2=O,inactive,–
CCOc1cc(CNC(=O)c2sc3ncnc(N(C)C4CCCCC4)c3c2C)ccc1OC,inactive,–
CCOc1ccc(-n2c(C)nc3c(cnn3-c3ccc(C)cc3)c2=O)cc1,inactive,–
COc1ccc(/C=C/C(=O)c2cc(Br)ccc(=O)c2O)cc1,35.5 µM (active),–
O=C(Nc1nnc(C2CC(=O)N(c3ccc(Cl)cc3)C2)s1)c1ccco1 (centres undefined),inactive,–
OCC(O)C(O)C(O)C(O)C=Nc1ccc(/C=C/c2ccnc3ccccc23)cc1 (centres undefined),inactive,–

Compound,Potency,"activity change, negative = inhibition"
CCOc1ccc(C2C(=O)N(C3CCCCC3)CC(=O)N2CCC2=CCCCC2)cc1OC (centres undefined),inactive,–
CCOC(=O)c1ccc(NC(=O)C2CC(=O)NC(=Nc3ccc(C)c(C)c3)S2)cc1 (centres undefined),inactive,–
CCOc1ccc(CNC(=O)c2ccc(CS(=O)c3ccccc3)o2)cc1 (centres undefined),inactive,–
CCOc1ccccc1NC(=O)CCn1cnnn1,inactive,–
CC(C)Oc1ccc(/C=C(\NC(=O)/C=C/c2ccco2)C(=O)NCCc2nc3ccccc3[nH]2)cc1,17.8 µM (active),–
COc1ccc(N=Nc2c(-c3ccc(OC)cc3)[nH]oc2=O)cc1,inactive,–
CCCCC(O)(CCCC)C(=O)NN(C(=O)CCl)c1ccccc1,10 µM (active),–
C/[N+]([O-])=C\c1ccc([N+](=O)[O-])o1,11.2 µM (active),–
COc1cccc(C(=O)Nc2ccc3oc(-c4ccc5ccccc5c4)nc3c2)c1,inactive,–
O=C(CCSCc1ccccc1F)N1CCN(c2ccc(Cl)cc2)CC1,inactive,–
COc1c(O)ccc2c1CN1CCc3cc4c(cc3C1C2)OCO4 (centres undefined),50.1 µM (active),–
Cc1ccccc1N(C(=O)CNC(=O)c1cccs1)C(C(=O)NC1CCCC1)c1ccncc1 (centres undefined),inactive,–
CN(C)c1ccc(/C=C/c2sc3ccccc3[n+]2C)cc1,inactive,–
Fc1ccc(CSc2nc(NCc3ccccc3)c3ccccc3n2)cc1,–,17.9% [at 57.1 µM] (inactive)
COc1cc(C(=O)N(Cc2ccc(C(C)C)cc2)C2CCS(=O)(=O)C2)cc(OC)c1OC (centres undefined),inactive,–
COc1cc(OC)c(OC)cc1/C=C1\C=Cc2ccccc21,inactive,–
CCOc1ccc(N2C(=O)CC(N(O)c3ccccc3)C2=O)cc1 (centres undefined),12.6 µM (active),–
Cc1ccc(CNC(=O)C2(C(F)(F)F)C/C(=C\Cc3ccccc3)CCCO2)o1 (centres undefined),28.2 µM (active),–
COc1ccc(C(F)(F)F)cc1NC(=O)c1sc2nc(-c3cccs3)ccc2c1N,inactive,–
COc1ccc(N2C(=O)/C(=C\c3ccco3)N=C2SCC(N)=O)cc1Cl,inactive,–
Cc1ccc(S(=O)(=O)N(Cc2nc(-c3ccc(Cl)cc3)no2)C2CCCCC2)cc1,inactive,–
Cc1ccc(CN2CCC(n3nccc3NC(=O)CCCc3ccccc3)CC2)o1,70.8 µM (active),–
COc1ccc(-n2c(SCC(=O)Nc3ccc(Cl)c(C)c3)nc3n[nH]c(C)c3c2=N)cc1,inactive,–

Compound,Potency,"activity change, negative = inhibition"
O=C(Nc1ccccc1Cl)/C(Cl)=C(\Cl)S(=O)c1ccccc1 (centres undefined),0.398 µM (active),–
COc1ccc(CNC(=O)CS(=O)Cc2nc(-c3cccc(C)c3)oc2C)cc1 (centres undefined),inactive,–
NC(=O)Nc1ccc(/C=C/c2ccnc3ccccc23)cc1,inactive,–
CC(C)(C)OC(=O)N1CCC(c2c(C(=O)Nc3ccc4c(c3)OCO4)cnn2-c2ccccc2)CC1,inactive,–
CCc1ccc(N(CC)C(=O)CCn2cnc3onc(-c4ccc(F)cc4)c3c2=O)cc1,inactive,–
Cc1ccc2oc(C(=O)Nc3ccc(S(=O)(=O)N4CCCCCC4)cc3)cc(=O)c2c1,inactive,–
COc1cc2nc(C#Cc3nc4cc(OC)c(OC)cc4[nH]3)[nH]c2cc1OC,inactive,–
Nc1ncnc2c1c(I)cn2[C@@H]1C[C@H](N)[C@@H](O)[C@H]1O,inactive,–
CCOc1cc2[nH]c(=S)n(Cc3ccc(C(=O)N4CCN(C)CC4)cc3)c(=O)c2cc1OCC,inactive,–
CC(C)CCN(C(=O)Nc1ccc(Cl)c(Cl)c1)C(C)c1cccs1 (centres undefined),inactive,–
Cc1ccc2nc(CNC(=O)c3ccccc3)[nH]c2c1,inactive,–
COc1cc2[nH]c(=S)n(Cc3ccc(C)o3)c(=O)c2cc1OC,8.91 µM (active),–
CCOC(=O)c1scc(-c2ccc(C)cc2)c1S(=O)(=O)Nc1cc(C)ccc1C,inactive,–
CO[C@H]1O[C@@H]2O[C@@]3(C)CC[C@@H]4[C@@H](C)CC[C@@H]([C@H]1C)[C@@]24OO3,inactive,–
CCN(CC)c1ccc(/C=C/c2c(C)cnc3ccc(C)cc23)cc1,inactive,–
Cc1oc(-c2ccccc2)nc1Cn1c(SCc2cccc(C(F)(F)F)c2)nc2cccnc21,inactive,–
CC(C)(C)n1nnnc1C(c1ccc(Cl)cc1)N1CCSCC1 (centres undefined),inactive,–
COc1ccc(C(=O)C2CCCN(C(=O)c3ccc(OC)o3)C2)c(C)c1 (centres undefined),39.8 µM (active),–
COc1cccc(-c2nc(CS(=O)(=O)CC(=O)N3CCN(c4cc(C)ccc4C)CC3)c(C)o2)c1,inactive,–
Cc1ccc(CCNC(=O)c2ccc(CS(=O)(=O)Cc3cccc(C)c3)o2)cc1,inactive,–
CCCCOc1ccc(CN2C(=O)C(=O)c3cc(Br)cc(C)c32)cc1OC,inactive,–
OCC(CO)(CO)NCc1ccc(-c2ccccc2)cc1,inactive,–
COc1ccc(/C=C/c2ccnc3ccccc23)cc1OC,inactive,–
